Here are results for 37 molecules from PubChem BioAssay (Tox21).

Where “and” joins values, the source holds several entries; their conditions need not be identical. Equal values may be shown once. Results filed as inconclusive are left out. A call without a number means that no potency is given here. Some compounds were tested as several samples or in several runs, with calls that do not always agree. Calls of active or inactive are those of the source. Unless noted, the call rests on the fitted dose curve; in most records, active means well fitted curve in the direction sought with a large enough effect in the repeat runs; inconclusive means weak or mixed curves; inactive means no such curve, though single readings can be large; an effect the other way counts as inactive or inconclusive.
Potency means the concentration at half of the fitted maximal effect.

Chain of Nuclear receptor subfamily 1 group I member 3 (Homo sapiens) (Q14994 whole entry, looked up): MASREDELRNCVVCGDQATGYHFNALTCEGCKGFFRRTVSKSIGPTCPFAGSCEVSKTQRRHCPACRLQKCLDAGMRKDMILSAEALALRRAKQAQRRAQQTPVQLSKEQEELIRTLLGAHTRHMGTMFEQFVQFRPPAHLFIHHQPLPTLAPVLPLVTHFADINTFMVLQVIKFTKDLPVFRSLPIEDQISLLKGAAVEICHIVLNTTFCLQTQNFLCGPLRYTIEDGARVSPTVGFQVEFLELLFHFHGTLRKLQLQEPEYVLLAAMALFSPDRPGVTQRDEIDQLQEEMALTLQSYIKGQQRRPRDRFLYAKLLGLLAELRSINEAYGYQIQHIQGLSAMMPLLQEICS

One experiment addresses Nuclear receptor subfamily 1 group I member 3 (Homo sapiens) (UniProt Q14994). The experiment is described as follows: qHTS assay to identify small molecule antagonists of the constitutive androstane receptor (CAR) signaling pathway (AID 1224838). Further: nearly all actives have a fitted effect of over 40% in size. The settings on record: HepG2-CYP2B6-hCAR luciferase, CITCO-stimulated, 24 h; series mostly up to 92.4 µM. The essentials: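 Read-out: ONE-Glo luciferase luminescence after 30 min at room temperature. HepG2-CYP2B6-hCAR double-stable cells, compounds in 15-point titration plus 50 nM CITCO final, 24 h at 37 C/5% CO2.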
In general terms: Quantitative high-throughput screening tests each substance at several concentrations.
Regarding `CN(C)[C@@H]1C(=O)C(C(N)=O)=C(O)[C@@]2(O)C(=O)C3=C(O)c4c(O)cccc4[C@@](C)(O)[C@H]3C[C@@H]12`, the Potency result is “inactive”.

Consider `CC1C=[C-]C=C1.[C-]#[O+].[C-]#[O+].[C-]#[O+].[Mn]`, for which the Potency entry was “inactive”.

Consider `CCCN(CCC)N=O`, for which the Potency result was “inactive”.

As to `C1CN2CCN1CC2`, the Potency entry is “inactive”.

For the molecule `[N-]=[N+]=[N-]`, the Potency entry is “inactive”.

Turning to `CC(Br)C(=O)O` (stereo unspecified), the Potency result is “inactive”.

On to `CC(C)(Cl)Cl`, for which the Potency entry was “inactive”.

Turning to `O=NN1CCCCCCC1`, the Potency entry was “inactive”.

As to `CC(=O)C=C(C)C`, the Potency entry is “inactive”.

Take `OCCN(CCO)CCO`: the Potency entry is “inactive”.

Take `ClCc1cccnc1`: the Potency entry was “inactive”.

In the case of `Cc1[nH]c(=O)n(C(C)(C)C)c(=O)c1Cl`, the Potency result is “inactive”.

Turning to `BrCCBr`, the Potency result is “inactive”.

Consider `CCC(C)(CC)c1cc(NC(=O)c2c(OC)cccc2OC)on1`, for which the Potency entry was “inactive”.

With `CN(C)N=O`, the Potency entry was “inactive”.

For the molecule `Cc1ccc(N)cc1N`, the Potency result was “inactive”.

Turning to `CCC[N+](=O)[O-]`, the Potency is 8.48 µM (active) and inactive.

For the molecule `CCC12COCN1COC2`, the Potency entry is “inactive”.

For `CC(C)(C)OOC(=O)c1ccccc1`, the Potency entry was “inactive”.

With `CCOP(OCC)OCC`, the Potency entry was “inactive”.

Regarding `Nc1ccc(Br)cc1`, the Potency result was “inactive”.

With `CCOP(=S)(OCC)SCCSCC`, the Potency result is “inactive”.

On to `O=NN1CCCC1`, for which the Potency is 28.6 µM (active) and inactive.

With `C#CC(C)(C)NC(=O)c1cc(Cl)cc(Cl)c1`, the Potency result was “inactive”.

Consider `O=[N+]([O-])c1ccc(Oc2ccc(Cl)cc2Cl)cc1`, for which the Potency entry is “inactive”.

As to `CCN(CC)CCO`, the Potency result is “inactive”.

Take `C=CCO`: the Potency result was “inactive”.

For the molecule `CCCC1COC(Cn2cncn2)(c2ccc(Cl)cc2Cl)O1` (stereo unspecified), the Potency result was “inactive”.

`C1CC2OC2CC1C1CO1` (stereo unspecified): the Potency result was “inactive”.

Turning to `O=Cc1cccc(Oc2ccccc2)c1`, the Potency entry is “inactive”.

Regarding `CCNc1nc(NC(C)C)nc(SC)n1`, the Potency entry was “inactive”.

The next experiment has the same target. Put plainly: qHTS assay to identify small molecule agonists of the constitutive androstane receptor (CAR) signaling pathway (AID 1224839). Further: nearly all actives have a fitted effect of over 15% in size. Conditions: HepG2 hCAR CYP2B6-luciferase, agonist mode, 24 h; series mostly up to 92.4 µM. The essentials:
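HepG2 cells stably expressing hCAR and a CYP2B6-2.2kb luciferase reporter were treated with compounds at 15 concentrations plus 0.75 uM PK11195 (final) for 24 h at 37 C; luminescence was read after ONE-Glo addition.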
For `CN(C)[C@@H]1C(=O)C(C(N)=O)=C(O)[C@@]2(O)C(=O)C3=C(O)c4c(O)cccc4[C@@](C)(O)[C@H]3C[C@@H]12`, the Potency result is “inactive”.

`CCCN(CCC)N=O`: the Potency entry is “inactive”.

For the molecule `C1CN2CCN1CC2`, the Potency result was “inactive”.

`[N-]=[N+]=[N-]`: the Potency result was “inactive”.

As for `CC(Br)C(=O)O` (stereo unspecified), the Potency entry is “inactive”.

Turning to `CC(C)(Cl)Cl`, the Potency result is “inactive”.

As to `O=NN1CCCCCCC1`, the Potency result is “inactive”.

Consider `CC(=O)C=C(C)C`, for which the Potency entry was “inactive”.

Take `ClCc1cccnc1`: the Potency result was “inactive”.

For the molecule `Cc1[nH]c(=O)n(C(C)(C)C)c(=O)c1Cl`, the Potency result was “inactive”.

For `BrCCBr`, the Potency result is “inactive”.

With `CCC(C)(CC)c1cc(NC(=O)c2c(OC)cccc2OC)on1`, the Potency entry was “inactive”.

For the molecule `CN(C)N=O`, the Potency result is “inactive”.

On to `Cc1ccc(N)cc1N`, for which the Potency was 53 µM (active).

Consider `CCC[N+](=O)[O-]`, for which the Potency entry is “inactive”.

Turning to `CCC12COCN1COC2`, the Potency entry was “inactive”.

As to `CC(C)(C)OOC(=O)c1ccccc1`, the Potency result is “inactive”.

On to `CCOP(OCC)OCC`, for which the Potency entry was “inactive”.

On to `CCOP(=S)(OCC)SCCSCC`, for which the Potency entry is “inactive”.

In the case of `O=NN1CCCC1`, the Potency result was “inactive”.

Regarding `C#CC(C)(C)NC(=O)c1cc(Cl)cc(Cl)c1`, the Potency result was “inactive”.

Take `O=[N+]([O-])c1ccc(Oc2ccc(Cl)cc2Cl)cc1`: the Potency was 54.8 µM (active) and inactive.

`CCN(CC)CCO`: the Potency entry is “inactive”.

For `C=CCO`, the Potency entry is “inactive”.

For `CCCC1COC(Cn2cncn2)(c2ccc(Cl)cc2Cl)O1` (stereo unspecified), the Potency is 62.3 µM (active) and 61.1 µM (active).

Take `C1CC2OC2CC1C1CO1` (stereo unspecified): the Potency entry is “inactive”.

Regarding `O=Cc1cccc(Oc2ccccc2)c1`, the Potency entry is “inactive”.

`CCNc1nc(NC(C)C)nc(SC)n1`: the Potency was 48.6 µM (active).

Tested on in a further experiment: not listed separately
Put plainly: qHTS assay to identify small molecule antagonists of the estrogen related receptor signaling pathway with the pleiotropic PPARgamma coactivator (PGC) from Tox21 10K library - cell viability counter screen (AID 1224840; active means well fitted cell-killing curve with a large enough effect in the repeat runs, not every such curve was filed as active; further: nearly all actives have a fitted effect of over 40% in size). The settings on record: PGC/ERR reporter cells viability, CellTiter-Fluor, 17.5 h; series mostly up to 92.4 µM. The essentials: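 Fluorescence read-out of CellTiter-Fluor viability reagent, added after cells had been exposed to compound in DMSO for 17.5 h at 37 C; 30 min development at 37 C/5% CO2. Cells: PGC/ERR line, 2,000/well.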
Turning to `C=CC(N)=O`, the Potency result was “inactive”.

On to `O=c1ccc(=O)[nH][nH]1`, for which the Potency result was “inactive”.

Regarding `CN(C)[C@@H]1C(=O)C(C(N)=O)=C(O)[C@@]2(O)C(=O)C3=C(O)c4c(O)cccc4[C@@](C)(O)[C@H]3C[C@@H]12`, the Potency result is “inactive”.

Consider `O=[N+]([O-])c1ccccc1`, for which the Potency result is “inactive”.

As for `CC1C=[C-]C=C1.[C-]#[O+].[C-]#[O+].[C-]#[O+].[Mn]`, the Potency result was “inactive”.

`CCCN(CCC)N=O`: the Potency entry is “inactive”.

On to `C1CN2CCN1CC2`, for which the Potency result was “inactive”.

Regarding `[N-]=[N+]=[N-]`, the Potency entry was “inactive”.

For `CC(Br)C(=O)O` (stereo unspecified), the Potency entry is “inactive”.

On to `CC(C)(Cl)Cl`, for which the Potency result is “inactive”.

Consider `CCNc1nc(NC(C)(C)C)nc(SC)n1`, for which the Potency result is “inactive”.

Take `O=NN1CCCCCCC1`: the Potency entry is “inactive”.

For the molecule `CC(=O)C=C(C)C`, the Potency entry is “inactive”.

On to `OCCN(CCO)CCO`, for which the Potency entry is “inactive”.

Take `Nc1c(Cl)c(Cl)nc(C(=O)O)c1Cl`: the Potency result is “inactive”.

With `ClCc1cccnc1`, the Potency entry was “inactive”.

Consider `Cc1[nH]c(=O)n(C(C)(C)C)c(=O)c1Cl`, for which the Potency result is “inactive”.

In the case of `BrCCBr`, the Potency result is “inactive”.

Regarding `CCC(C)(CC)c1cc(NC(=O)c2c(OC)cccc2OC)on1`, the Potency entry is “inactive”.

Consider `CN(C)N=O`, for which the Potency entry was “inactive”.

With `Cc1ccc(N)cc1N`, the Potency result was “inactive”.

Turning to `CCC[N+](=O)[O-]`, the Potency is 37.9 µM (active) and inactive.

For `CCC12COCN1COC2`, the Potency entry is “inactive”.

Regarding `CC(C)(C)OOC(=O)c1ccccc1`, the Potency entry was “inactive”.

`CCOP(OCC)OCC`: the Potency result is “inactive”.

As for `Nc1ccc(Br)cc1`, the Potency result was “inactive”.

Regarding `CCOP(=S)(OCC)SCCSCC`, the Potency result was “inactive”.

In the case of `O=NN1CCCC1`, the Potency entry was “inactive”.

For `C#CC(C)(C)NC(=O)c1cc(Cl)cc(Cl)c1`, the Potency result was “inactive”.

As to `O=[N+]([O-])c1ccc(Oc2ccc(Cl)cc2Cl)cc1`, the Potency entry was “inactive”.

With `CCN(CC)CCO`, the Potency entry was “inactive”.

Turning to `C=CCO`, the Potency result was “inactive”.

Turning to `CCCC1COC(Cn2cncn2)(c2ccc(Cl)cc2Cl)O1` (stereo unspecified), the Potency was 61.1 µM (active).

Regarding `C1CC2OC2CC1C1CO1` (stereo unspecified), the Potency result is “inactive”.

Regarding `O=Cc1cccc(Oc2ccccc2)c1`, the Potency entry is “inactive”.

In the case of `CC(NC(C)(C)C)C(=O)c1cccc(Cl)c1` (stereo unspecified), the Potency result is “inactive”.

Take `CCNc1nc(NC(C)C)nc(SC)n1`: the Potency entry was “inactive”.
